The source of these data is PubChem BioAssay (EPA / NIEHS).

Results filed as inconclusive are left out. The source made the active and inactive calls. The calls were made as follows: active = hit-call score of the fitted dose curve at least 0.9, where 1 is the maximum; inconclusive = response in the unintended direction; inactive = score below 0.9.

Sequence of human Thyroid Receptor alpha (THRa1), THRA (gene 7067) (P10827 whole entry, looked up): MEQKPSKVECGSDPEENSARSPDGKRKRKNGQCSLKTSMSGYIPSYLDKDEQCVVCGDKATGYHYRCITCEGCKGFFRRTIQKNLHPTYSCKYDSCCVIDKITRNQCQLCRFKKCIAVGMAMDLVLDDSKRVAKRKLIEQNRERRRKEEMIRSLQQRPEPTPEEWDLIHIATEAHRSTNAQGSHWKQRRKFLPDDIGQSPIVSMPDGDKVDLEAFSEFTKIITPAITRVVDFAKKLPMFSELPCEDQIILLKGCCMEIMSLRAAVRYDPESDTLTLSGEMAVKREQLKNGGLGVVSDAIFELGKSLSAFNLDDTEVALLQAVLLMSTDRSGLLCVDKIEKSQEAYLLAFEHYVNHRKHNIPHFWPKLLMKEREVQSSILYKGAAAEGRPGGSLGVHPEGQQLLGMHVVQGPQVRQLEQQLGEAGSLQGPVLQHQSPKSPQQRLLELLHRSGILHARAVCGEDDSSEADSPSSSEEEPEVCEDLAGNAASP

This assay concerns the target human Thyroid Receptor alpha (THRa1), THRA (gene 7067) (UniProt P10827). The experiment in a line: ATG_THRa1_TRANS: Attagene TRANS-FACTORIAL HepG2 Assay for human Thyroid Receptor alpha (THRa1) (AID 2283014). The protocol:
ATG_TRANS is a cell-based, multiplexed-readout assay that uses HepG2, a human liver cell line, with measurements taken at 24 hours after chemical dosing in a 24-well plate.ATG_THRa1_TRANS is one of 30 assay component(s) measured or calculated from the ATG_TRANS assay. It is designed to make measurements of mRNA induction, a form of inducible reporter, as detected with fluorescence intensity signals by Reverse transcription polymerase chain reaction (RT-PCR) and Capillary electrophoresis technology.Data from the assay component ATG_THRa1_TRANS was analyzed into 1 assay endpoint. This assay endpoint, ATG_THRa1_TRANS, was analyzed in the positive analysis fitting direction relative to DMSO as the negative control and baseline of activity. Using a type of inducible reporter, measures of mRNA for gain-of-signal activity can be used to understand the reporter gene at the transcription factor-level as they relate to the gene THRA. Furthermore, this assay endpoint can be referred to as a primary readout, because this assay has produced multiple assay endpoints where this one serves a reporter gene function. To generalize the intended target to other relatable targets, this assay endpoint is annotated to the nuclear receptor intended target family, where the subfamily is non-steroidal.
Human liver HepG2 cells are transiently transfected with multiple reporter transcription units (MRTUs) in 6-well plates using FuGene 6 reagent (Roche; 3 ml FuGene/1 mg DNA). The MRTU constructs are regulated by a cis-regulating element (promoter). […] A major difference between the CIS and TRANS system is that in CIS activities of endogenous TFs are measured, whereas the TRANS assay evaluates changes in activities of exogenous, chimeric NR-Gal4 proteins. […] At the end of 24 hour incubation, total RNA was isolated using TriZol reagent (Invitrogen). The isolated RNA is then reverse-transcribed using oligo(dT) primer and Mo-MLV reverse transcriptase (Invitrogen) with DNAse I (Ambion) treatment for 30 min. The one-tenth of the produced cDNA was amplified by PCR using Taq DNA polymerase (Invitrogen) and two reporter sequence-specific primers. The PCR products were fluorescently labeled by primer extension with 6-arboxyfluorescein (6-FAM) 5'-labeled reporter sequence-specific primer (2 min at 95 C, 20 s at 68 C and 10 min at 72 C) and these products were digested with 5U of HpaI (New England Biolabs) for 2h at 37 C. The fragments were purified using Qiaquick PCR columns (Qiagen), analyzed on an ABI 3130xL genetic analyzer (Applied Biosystems) with peak positions identified by using a set of X-rhodamine (ROX)-labeled MapMarker1000 molecular weight standards (BioVentures). The raw capillary electrophoresis data was processed using Attagraph software (Attagene).
`O=P(OCC(Br)CBr)(OCC(Br)CBr)OCC(Br)CBr` (stereo not given): the outcome was inactive. With `CCOP(=O)(O)C(N)=O`, the compound was called inactive. Regarding `C=CC(=O)OCC(F)(F)C(F)F`, the result was inactive. As to `CCCCCCCc1ccc(O)cc1`, the call was inactive. Turning to `Cc1cccc(N)c1`, the result was inactive. In the case of `CCOS(=O)(=O)OCC`, the compound was classed as inactive. To `O=C(O)C(F)(OC(F)(F)C(F)(F)C(F)(F)F)C(F)(F)F` (stereo not given) belongs “inactive”; to `CC(=O)c1ccc(-c2ccccc2)cc1`, “inactive”. As to `OCC1CO1` (stereo not given), the compound was classed as inactive.

With `OCC(F)(F)OC(F)(F)C(F)(F)OC(F)(F)C(F)(F)OC(F)(F)F`, the outcome was inactive.

Regarding `c1cc2c3c(cccc3c1)CC2`, the compound was called inactive.

For the compound `CCOc1ccc(C(C)(C)COCc2cccc(Oc3ccccc3)c2)cc1`, the compound was called inactive. In the case of `O=C(O)C=CC(F)(C(F)(F)F)C(F)(F)F`, the outcome was inactive.

Turning to `CC(C)Nc1ccc(Nc2ccccc2)cc1`, the outcome was inactive.

Take `CCC1(c2ccccc2)C(=O)N=C(O)NC1=O` (stereo not given): the result was inactive. Turning to `CO/N=C(/C(=O)OC)c1ccccc1COc1ccccc1C`, the compound was classed as inactive. To `O=P(Oc1ccccc1)(Oc1ccccc1)Oc1ccccc1` belongs “inactive”; to `CCOP(=S)(OCC)SCSc1ccc(Cl)cc1`, “inactive”. To `CCCCC(CC)COC(=O)c1c(Br)c(Br)c(Br)c(Br)c1C(=O)OCC(CC)CCCC` (stereo not given) belongs “inactive”; to `Oc1ccc(I)cc1`, “inactive”; to `Clc1ccc(Oc2ccccc2)cc1`, “inactive”. As for `CCNc1nc(Cl)nc(NC(C)(C)C)n1`, the compound was classed as inactive. For the compound `NC(=O)C(F)(F)C(F)(F)F`, the outcome was inactive. Regarding `COP(=O)(O)OC`, the call was inactive. For `[N-]=[N+]=[N-]`, the compound was called inactive. For `Nc1ccc(Cl)cc1`, the call was inactive. To `CC(C)CBr` belongs “inactive”; to `O=S(=O)(c1ccc(O)cc1)c1ccc(O)cc1`, “inactive”. As to `O=C(O)C(Cl)Cl`, the compound was called inactive. As to `C/C(=N\NC(=O)Nc1cc(F)cc(F)c1)c1ncccc1C(=O)O`, the call was inactive. In the case of `CCOC(=O)c1ccccc1N`, the compound was called inactive. For `CC(C)(C)OOC(C)(C)C`, the compound was classed as inactive. Consider `CC(Cl)(Cl)C(=O)O`, for which the compound was classed as inactive. In the case of `c1ccc2c(c1)sc1ccccc12`, the outcome was inactive. Regarding `O=c1ssc(Cl)c1Cl`, the call was inactive. Turning to `C=CC(=O)OCC(CC)(COC(=O)C=C)COC(=O)C=C`, the compound was classed as inactive. As for `O=C(O)C1C(C(=O)O)C2(Cl)C(Cl)=C(Cl)C1(Cl)C2(Cl)Cl` (stereo not given), the compound was called inactive.

On to `CCCN(CCC)c1c([N+](=O)[O-])cc(C(C)C)cc1[N+](=O)[O-]`, for which the outcome was inactive. Regarding `O=[N+]([O-])c1cc(Cl)ccc1Cl`, the compound was called inactive. Take `FC(F)(F)C(F)(C(F)(F)F)C(F)(F)C(F)(F)CC1CO1` (stereo not given): the outcome was inactive.
